# Screens (PubChem)
# This is one part of a sample in which hits are shown more often than they occur.
# KDM5B inh: Primary screen for KDM5B Histone Demethylases FDH-coupled qHTS. Lysine-specific demethylase 5B (Homo sapiens), Q9UGL1. 220,000 compounds, 2.6% hits. Potency, µM (top dose mostly 57.7 µM), usual class: inhibitors. KDM5B demethylase, FDH-coupled NADH fluorescence (FDH is formaldehyde dehydrogenase). AID 1347165, 2019; active means well fitted inhibition curve with a large enough effect; further: 0% is about no effect; nearly all actives have a fitted effect of over 70% in size
#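 Compound dilutions met 200 nM (final) KDM5BΔAP for 10 min at room temperature before substrate addition. The substrate mix held 12.5 µM H3K4me3 with cofactors 25 µM α-ketoglutarate and 50 µM Fe²⁺. NADH signal gain over 30 min defined activity.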
# * marks the source's active call; other numbers are inactive results; i = inactive. Potency means the concentration at half of the fitted maximal effect.
SMILES,KDM5B inh
c1ccc(-c2noc(-c3nc(-c4ccc5c(c4)OCO5)no3)n2)cc1,i
Cc1cc(C(=O)NCc2ccc(F)cc2)c2c(C3CCCNC3)noc2n1 (stereo not given),i
CC(C)(C)OC(=O)C(C)(C(=O)OC(C)(C)C)c1nc(C(C)(C(=O)OC(C)(C)C)C(=O)OC(C)(C)C)nc(C(C)(C(=O)OC(C)(C)C)C(=O)OC(C)(C)C)n1,i
O=C1COc2ccc(Oc3ccccc3)nc2CN1Cc1ccccc1,i
O=C(CSc1nc2ccncc2[nH]1)Nc1ccccc1C(F)(F)F,i
O=C(O)CCc1ccccn1,i
c1ccc(-c2cc3c(cn2)NCCN(Cc2ccccn2)C3)cc1,35µM*
Cc1cn2nc(C(=O)Nc3ccc(F)cc3C)cc2c(N2CCSCC2)n1,25µM*
O=[N+]([O-])c1ccc(C(c2ccccc2)c2cccc3ccccc23)cc1 (stereo not given),i
CC(=O)Nc1cccc(-c2ccc3c(n2)CN(Cc2ccccc2C)C(=O)CO3)c1,i
O=C(CSc1ccc2ccccc2c1)OCC(=O)c1ccc2c(c1)OCCO2,i
O=C(Cn1ccn2nc(-c3ccccc3)c(CO)c2c1=O)Nc1ccc(Cl)cc1,28µM*
Cc1cccc(OCC(=O)N2CCC3(CC2)CN(c2ccncn2)CC3CO)c1 (stereo not given),i
CCNC(=O)N1CCc2c(sc3ncnc(NCC)c23)C1,32µM*
COc1cccc(CC(=O)NCCn2ccn3nc(-c4ccc(C)c(C)c4)cc3c2=O)c1,i
Cc1ccc2nc(-c3cccc(NC(=O)c4ccc([N+](=O)[O-])c(C)c4)c3)oc2c1,i
COc1ccc(S(=O)(=O)Nc2cc(C(=O)O)ccc2C)cc1OC,i
CCN(Cc1nc2ccccc2c(=O)[nH]1)C(=O)Cc1csc(-c2c(Cl)cccc2Cl)n1,i
COCCN1CC2(CCCN(C(=O)c3ccc(C)n(C)c3=O)C2)CCC1=O (stereo not given),i
CN(C)CCNC(=O)c1nc2nc(-c3ccccc3)c(Cl)cc2n1C,40µM*
CCCCNC(=O)c1cccc2ncccc12,i
COc1ccccc1-c1[nH]nc2ncc(-c3ccnc(C)c3)nc12,i
CCN(Cc1nccn1C)C(=O)c1cc(-c2cnc(N)nc2)nc2c(C)cccc12,28µM*
COc1cccc(C(O)c2nccn2Cc2ccccc2)c1 (stereo not given),i
CCn1c(=O)c(=O)n(CC)c2cc(N3CCCCC3)c(NC(=O)c3ccc(C)cc3)cc21,i
SMILES,KDM5B inh
COc1ccccc1OCCNC(=O)c1cc2n(n1)CC(c1ccc(Cl)cc1)OC2 (stereo not given),i
CCOc1ccc(NC(=O)C(=O)c2c(C)n(C)c3ccccc23)cc1,i
O=C(O)C(F)(F)c1ccc(F)cc1,i
CN(C)C(=O)c1ccc(OC2CCN(C(=O)c3ccoc3)CC2)nc1,i
Cc1ccc(-c2ccc3nnc(CNC(=O)c4ccc5c(c4)OCO5)n3n2)cc1,i
O=c1cc(N2CCOCC2)oc2c(NCc3cnccn3)nccc12,35µM*
Cn1nc(C(=O)NCc2ccco2)c2ccccc2c1=O,i
CN1CC(=O)N(c2cccc(F)c2)Cc2c1ncnc2N1CCOCC1,i
COc1cccc(Nc2n[nH]nc2C(=O)Nc2ccc(C)cc2Br)c1,i
CN(C)c1ccc(-c2nnnn2[C@H]2CO[C@H]3[C@@H]2OC[C@H]3OCc2ccccc2)cc1,32µM*
CC(C)CNC(=O)COC(=O)c1n[nH]c(=O)c2ccccc12,i
C1CNC(CN2CCOCC2)C1 (stereo not given),i
Cc1cccn2c(=O)c(C(=O)NCc3ccccc3Cl)c(O)nc12,i
N#CC1CCN(C(=O)C2CCCN(c3nc4ncccc4o3)C2)CC1 (stereo not given),32µM*
CC(CNC(=O)CCc1ccccc1)NC(=O)CCc1ccccc1 (stereo not given),i
COc1cc(/C=C/C(=O)OCC(=O)N(C2=CCCCC2)C2CC2)ccc1OC(F)F,i
CN(C)C(=O)c1ccc(Cl)cc1NS(=O)(=O)c1cc(F)ccc1F,i
COC(=O)COC(=O)COc1ccccc1Cc1ccccc1,i
COc1cccc(-c2cc3c(=O)n(CCNC(=O)C4CCN(C(C)=O)CC4)ccn3n2)c1,20µM*
Cc1ccccc1NC(=O)N1C[C@@H](F)C[C@H]1C(=O)N1CCc2ccccc2C1,i
COc1ccc(NC(=O)c2cc(C)nc3ccccc23)cc1OC,i
Cc1cn2nc(C(=O)NCCCc3ccccc3)cc2c(N2CCCC2)n1,25µM*
Cc1ccc(C(CC(=O)O)NC(=O)c2nn(C)c(=O)c3ccccc23)cc1 (stereo not given),i
O=c1oc2ccccc2c(N2CCCC2)c1NS(=O)(=O)c1ccc(Br)cc1,i
O=C1CCN(C(=O)[C@@H]2CCCN2S(=O)(=O)c2cccc3cccnc23)CCCCCCN1,i
SMILES,KDM5B inh
CC(C)(C)c1ccc(CNCCC(=O)O)cc1,i
COc1ccc(CCNC(=O)c2cc(-c3ccccc3O)n[nH]2)cc1OC,i
Cc1cc2c(-c3cccc(S(C)(=O)=O)c3)nc(-c3c(C)noc3C)cc2[nH]1,35µM*
CCCCN(CC)c1ccc(NS(=O)(=O)c2cccs2)cc1C(=O)O,i
Fc1ccccc1CN1CCNc2cnc(OCc3cccnc3)cc2C1,i
COc1ccc(/C=C/c2ccc3c(c2)C(=O)N2CC[C@H](NC(=O)COCC(=O)O)[C@H]2C(=O)N3)cc1,22µM*
Cc1noc2c(-c3cccc(CO)c3)cc(-c3cccc(C(F)(F)F)c3)nc12,i
Cc1cc(C(=O)NCC2CC2)c2c(C3CCCNC3)noc2n1 (stereo not given),i
COC(=O)CC1c2cc(OC)c(OC)cc2CCN1Cc1nc(C)no1 (stereo not given),i
Cc1ccc(NC(=O)c2cc3c(N4CCSCC4)nc(C)cn3n2)cc1,35µM*
O=C(NCc1ccc2c(c1)OCO2)c1n[nH]nc1Nc1ccc(Cl)cc1,i
Cc1ccc(N(C)S(=O)(=O)c2cccc(C(=O)NCCCN3CCCC3=O)c2)cc1,i
CN(C)C(=O)Cc1c[nH]c2ncc(-c3cnn(C)c3)cc12,40µM*
O=C(CCc1nc2ccccc2c(=O)[nH]1)NC1CCCc2c1[nH]c1c(Cl)cccc21 (stereo not given),i
CCCN1CCN(C(=O)c2cc(-c3ccc(F)cc3)cn2CC)CC1,i
O=C1NCCCCCCN(Cc2cccc(OC(F)(F)F)c2)[C@H]2CCC[C@@H]12,5.6µM*
COC[C@@H]1CN(c2ncccn2)C[C@H]1C(=O)NCc1ccccc1OC,18µM*
COC(=O)c1ccc(C2C(c3ccccc3)=C(O)C(=O)N2Cc2ccc(F)cc2)cc1 (stereo not given),i
O=C1NC[C@@H](CCC(=O)N2CCN(c3ccccc3)CC2)N2C[C@@H](NCc3ccccc3)C[C@@H]12,i
COCC(=O)Nc1ccc([C@@H](O)[C@H]2COCC(=O)N2)cc1,i
O=C1CC2(CCN(c3cncc(C(=O)N4CCCCC4)n3)C2)C(=O)N1 (stereo not given),28µM*
CC(C)(C)c1ccc(CCC2OCC(CN3CCCCC3)O2)cc1 (stereo not given),i
